# In PubChem BioAssay AID1053175 (ICCB-Longwood Screening Facility, Harvard Medical School, 2014):
# Several values for one entry are separate records, joined by “and”; a condition that tells them apart may be missing. Equal entries are not always repeated. The campaign covered roughly 330,000 compounds. About 700 (0.21%) were called active. The sample as a whole holds a higher share of actives than the screen did. Unmarked numbers belong to inactive results.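 How the source made its calls: active means OD600 absorbance below the run mean of sample wells minus 3.6 SD, in any replicate (cut at about 0.56 in these data); inactive means the rest.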
# Assay: E. coli growth inhibition, primary screen, OD600 (AID 1053175)
# Settings: Escherichia coli growth, OD600, 23 h; stronger effect = lower value
row,Structure (SMILES),OD600 absorbance
1,O=C(CC=NOCc1ccc([N+](=O)[O-])cc1)Nc1ccc(Br)cc1,0.631
2,O=C(CO)NN=Cc1cccc(Cl)c1Cl,0.595
3,COc1cccc(C=NNc2nc3ccccc3n3cnnc23)c1,0.749
4,CCNS(=O)(=O)c1ccc(NC(=O)Nc2cccc(C(F)(F)F)c2)cc1,0.51 (active)
5,CCn1c(/C=C/c2ccc([N+](=O)[O-])o2)nc2ccccc2c1=O,0.629
6,O=Cc1c(Nc2ccccc2Cl)nc2ccccn2c1=O,0.678
7,CCNC(=S)NN=C(C)c1cc2ccccc2o1,0.669
8,Cc1cc(C(=O)NN=Cc2cccc3ccccc23)c(C)o1,0.686
9,CCOC1OC(C(N)=O)=CC(c2ccccc2)C1CCCO (stereo not given),0.702 and 0.686
10,CC(C)(C)C(COc1ccccc1[N+](=O)[O-])=NO,0.627
11,Cc1ccc(CN2CCN(CC(=O)NN=Cc3ccc(C)o3)CC2)cc1,0.613
12,Cc1ccc(C)c(-c2cc(C(=O)NN=Cc3cccnc3)c3ccccc3n2)c1,0.67
13,CCc1ccc(-c2nn(-c3ccccc3C)cc2C(=O)N2CCN(C3CCS(=O)(=O)C3)CC2)cc1 (stereo not given),0.66
14,CNc1nc(C)nc(NN=Cc2ccccc2)n1,0.682
15,CN1C(=O)C2C(C=Cc3ccccc3)N3C(=O)CN(Cc4ccc(-c5ccccc5)cc4)C(=O)[C@@]3(Cc3ccccc3)C2C1=O (stereo not given in full),0.678
16,O=C(Nc1nnc(C2COc3ccccc3O2)o1)c1ccc(F)cc1 (stereo not given),0.346 (active)
17,CCOC(=O)C1C2COc3cc(OC)ccc3C2N2C(=O)N(c3ccc(C(F)(F)F)cc3)C(=O)[C@@]12C (stereo not given in full),0.696 and 0.712
18,O=C(NN=Cc1ccc(O)cc1)c1ccc(COc2cc(Cl)ccc2Cl)o1,0.778
19,CSc1nsc(NC(=O)Nc2ccccc2)n1,0.445 (active)
20,CC(/C=C/c1ccccc1)=NNc1nc(C)cc(C)n1,0.667
21,CC=C(C)C(=O)NCCN1C2=NCC(C)N2CC1Cc1ccc(O)cc1 (stereo not given),0.694
22,COc1ccc(C(=O)NN=Cc2ccc(OC)c(CN3CCCc4ccccc43)c2)cc1,0.733
23,CC(=NNc1nnc(C)c(=O)[nH]1)C(=O)O,0.72

row,Structure (SMILES),OD600 absorbance
1,COC(=O)C1=C(C)N(Cc2ccco2)C(=O)NC1c1cccc(C(F)(F)F)c1 (stereo not given),0.7
2,OC(CNCC1CCCO1)Cn1c2ccc(Br)cc2c2cc(Br)ccc21 (stereo not given),0.547 (active)
3,C/[N+]([O-])=C\c1ccc([N+](=O)[O-])o1,0.0665 (active)
4,C#CCOc1ccc(C=NNC(=O)c2cccnc2)cc1OCC,0.679
5,O=C1CCCC(=NNC(=O)c2cc(NS(=O)(=O)c3cccs3)cc(NS(=O)(=O)c3cccs3)c2)C1,0.669
6,CC(C)(C)OC(=O)C1=C(CO)CS[C@@H]2[C@H](NC(=O)Cc3ccccc3)C(=O)N12,0.72
7,Cc1ccccc1C(=O)ON=C1CCS(=O)(=O)c2sccc21,0.706
8,COc1ccc(C(=O)ON=C2CCS(=O)(=O)c3sccc32)cc1,0.66
9,O=C(CC(O)(C(F)(F)F)C(F)(F)F)Nc1ccc(Cl)c(Cl)c1,0.329 (active)
10,CC(=NNC(=O)c1ccccc1[N+](=O)[O-])c1c(O)cc(C)oc1=O,0.635
11,CCn1c(C)nc2cc(C(=O)NN=C(C)c3ccc(N4CCOCC4)cc3)ccc21,0.666
12,Cc1ccc(C2=[N+]([O-])C3(CCCCCC3=NNC(N)=S)N(O)C2(C)C)o1 (stereo not given),0.771
13,Clc1cccc(Cl)c1C=NNc1nccs1,0.705
14,CCOc1cc(C=NNc2ncnc(Cl)c2N)ccc1O,0.682
15,CCn1cc(S(=O)(=O)c2cccc(C)c2)c(=O)c2cc(F)c(N3CCN(C)CC3)cc21,0.662
16,COc1ccccc1NC(=S)N1CCN(c2ccc(F)cc2)CC1,0.68
17,CS(=O)(=O)N(CC(=O)Nc1ccc(Cl)c(Cl)c1)C1CCCCC1,0.703
18,C=CCSc1nsc(NC(=O)Nc2cccc(C(C)=O)c2)n1,0.61
19,CCc1c(Nc2ccccc2Cl)nc(N)[nH]c1=O,0.475 (active)
20,CN(C)c1ccc(C=NNC(=O)Cn2nnc3ccccc32)cc1,0.725
21,OCCCNc1nc(-c2ccccc2)c2cc(Cl)ccc2n1,0.647
22,CCN1C(Nc2ccccc2)=NCC1CC(C)C (stereo not given),0.698
23,O=C(NN=Cc1cccc2ccccc12)c1cccnc1,0.676

row,Structure (SMILES),OD600 absorbance
1,Cc1ccc(C(=O)N2C3CN(C)C(=O)[C@@]2(Cc2ccccc2)C2C(=O)N(C)C(=O)C32)cc1 (stereo not given in full),0.672
2,O=C(O)COc1ccc(C=NNC(=O)c2cccc3ccccc23)cc1,0.692
3,COc1ccc(C)cc1NC(=O)CCC(=O)Nc1nnc(C(F)(F)F)s1,0.73
4,CCCSc1ccc(C2N[C@@](CC(C)C)(C(=O)OC)C3C(=O)N(CC)C(=O)C23)cc1 (stereo not given in full),0.649
5,COc1ccc(C=NNC(=O)c2ccccc2[N+](=O)[O-])cc1CN1CCc2cc(OC)c(OC)cc2C1C (stereo not given),0.712
6,COC(=O)C1CC2CCC(O)CC2N1Cc1ccc(C(F)(F)F)cc1 (stereo not given),0.627 and 0.652
7,O=C(NCc1ccccc1)C1=CC(c2ccccc2)CC(OCCCCO)O1 (stereo not given),0.622
8,CCOC(=O)C1C2COc3cc(OC)ccc3C2N2C(=O)N(c3cccc(F)c3)C(=O)[C@@]12C (stereo not given in full),0.694 and 0.697 and 0.645
9,NC(CCCN1CCCCC1)=NO,0.705
10,Cc1cccc(C(=O)OCC(=O)NC(C)C2CC3CCC2C3)c1O (stereo not given),0.676
11,CCN=c1scc(C)n1N=Cc1cc(Br)c(O)c(OC)c1,0.689
12,Cc1cc([N+](=O)[O-])cc(C)c1OCC(=O)NN=Cc1ccc(OC(=O)c2ccccc2Br)cc1,0.708
13,CN1CCN(CCC(=O)NN=Cc2cc([N+](=O)[O-])ccc2O)CC1,0.633
14,Cc1nnc(NN=Cc2ccccn2)[nH]c1=O,0.466 (active)
15,[N-]=[N+]=NCC(Cc1ccccc1)N1CCN(Cc2ccccc2)CCC1=O (stereo not given),0.705
16,CC(=NNC(=O)c1ccc(F)cc1)c1ccccn1,0.506 (active)
17,CCOc1ccccc1C(=O)NN=Cc1coc2ccc(Cl)cc2c1=O,0.656
18,CCCCNC(=O)c1cn(CC)c2cc(N3CCN(C(=O)c4ccco4)CC3)c(F)cc2c1=O,0.458 (active)
19,Cc1nc2ccccn2c1C(=O)NN=Cc1ccc2c(c1)OCO2,0.657
20,O=C(C=CNNC(=O)c1ccccc1)c1ccc(Br)cc1,0.66
21,CCc1noc(C)c1C(=O)NNC(=O)c1ccc(F)cc1,0.692
22,O=C(NN=Cc1c[nH]c2ccccc12)c1ccc(O)c(O)c1,0.695
23,S=C(Nc1cccc(Cl)c1)Nc1ccc2c(c1)OCCO2,0.613

row,Structure (SMILES),OD600 absorbance
1,CCN(CC)C(=O)c1[nH]cnc1C(=O)NC(Cc1ccccc1)C(=O)OC(C)(C)C (stereo not given),0.689
2,CCCCn1c(C=NNc2nc3ccccc3[nH]2)nc2ccccc21,0.684
3,Cc1csc(NC(=S)Nc2cccc(Cl)c2)n1,0.618
4,CCCOc1ccc(CNC(=S)NN=Cc2ccc([N+](=O)[O-])cc2)cc1,0.66
5,CCn1cc(C(=O)NCCO)c(=O)c2cc(F)c(N3CCN(C)CC3)cc21,0.0485 (active)
6,O=[N+]([O-])c1ccc(C=NN2CCN(c3ccc(Cl)cc3)CC2)cc1,0.805
7,ON=Cc1cccn1-c1nccs1,0.697
8,CCOC(=O)c1ccc(-c2ccc(C=NNC(=O)CN(c3ccccc3Cl)S(C)(=O)=O)o2)cc1,0.728
9,CCOC(=O)C1(CCOc2ccccc2)CCN(Cc2cc(OC)c(O)cc2Cl)CC1,0.602
10,Fc1cccc(CCN2CCNCC2Cc2ccccc2)c1 (stereo not given),0.658
11,Cc1nn(-c2ccccc2)c(C)c1C=NNC(=O)c1cc(-c2cccs2)[nH]n1,0.602
12,O=C(C=Cc1cccs1)N1CCC2(CC1)Oc1ccc(F)cc1C(=O)C21CC(c2ccccc2)=NO1 (stereo not given),0.718
13,COc1cc(NS(=O)(=O)c2ccc(NC(=O)c3ccc([N+](=O)[O-])cc3)cc2)ncn1,0.659
14,O=C(Nc1ccc(Br)cn1)c1ccc([N+](=O)[O-])o1,0.518
15,CC1CC2OC(=O)[C@]3(C)C2C(OC3(C)O)[C@]2(C)C(=O)C=CC12 (stereo not given in full),0.679
16,S=c1[nH]nc(-c2ccncc2)n1N=Cc1ccccc1,0.705
17,CCSc1nsc(NC(=O)Nc2cccc(C(C)=O)c2)n1,0.575
18,CCc1ccc(C=NNC(=O)Cc2ccc(OC)c(OC)c2)s1,0.627
19,C[C@@]12C(=O)Nc3cc(Cl)ccc3C(=O)N1C1c3cc(Cl)ccc3OCC1C2c1ccccc1 (stereo not given in full),0.696
20,CCc1ccc(-c2nn(-c3ccccc3)cc2CSC(=N)N)cc1,0.201 (active)
21,CCCC(CNC(CNC)C(C)O)NCCc1ccc(OC)cc1 (stereo not given),0.679
